PubChem BioAssay (EPA / NIEHS)
Inconclusive results are not listed. Calls of active or inactive are those of the source. The calls were made as follows, unless noted: active = hit-call score of the fitted dose curve at least 0.9, where 1 is the maximum; inactive = score below 0.9.

Experiments:
DIO2 (gene 1734) = experiment: CCTE_GLTED_hDIO2: CCTE's human Deiodinase 2 (DIO2) Inhibition Assay, Great Lakes Toxicology and Ecology Division (GLTED) Lab (AID 2284050; active = hit-call score of the fitted dose curve at least 0.9, where 1 is the maximum)
Procedure, shortened: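 In this cell-free test, chemicals are exposed to human deiodinase type 2 for 3 hours. Released iodide is determined spectrophotometrically via the Sandell-Kolthoff method, and signal loss relative to DMSO is fitted.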

DIO3 (gene 1735) = experiment: CCTE_GLTED_hDIO3: CCTE's human Deiodinase 3 (DIO3) Inhibition Assay, Great Lakes Toxicology and Ecology Division (GLTED) Lab (AID 2284055; active = hit-call score of the fitted dose curve at least 0.9, where 1 is the maximum;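 also: potency is for inhibition seen as loss of released iodide signal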)
Procedure, shortened: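 Enzyme activity is tracked as iodide release from substrate by recombinant human DIO3 over 3 h with chemical present. A second Sandell-Kolthoff step converts iodide to an absorbance signal, fitted relative to DMSO.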

[1] = CCTE_Shafer_MEA_acute_AB: CCTE's Alamar Blue Assay for Cytotoxicity in the Neural Acute Assay, Shafer Lab (AID 2284069; active = hit-call score of the fitted dose curve at least 0.9, where 1 is the maximum;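 also: active compounds lower the viability signal compared with DMSO wells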)
Procedure, shortened: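 Primary rat cortical neurons on MEA plates, exposed acutely after baseline recording on day 13 or 15 post-plating. Viability by CellTiter Blue resazurin reduction (1:6 reagent dilution), fluorescence 544/590 nm; loss of signal versus DMSO.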

[2] = CCTE_Shafer_MEA_acute_LDH: CCTE's Lactate Dehydrogenase Assay for Cytotoxicity in the Neural Acute Assay, Shafer Lab (AID 2284086; active = hit-call score of the fitted dose curve at least 0.9, where 1 is the maximum;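 also: active means LDH release rises above DMSO vehicle level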)
Procedure, shortened: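 Released lactate dehydrogenase, read at 490 nm, indicated cytotoxicity after acute 40-min compound treatment of rat cortical neuron networks grown on 48-well MEA plates.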

[3] = CCTE_Shafer_MEA_dev_spike_duration_mean: CCTE's Neural Network Formation Assay for Mean Spike Duration, Shafer Lab (AID 2284051);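 also: mean network spike duration pooled as area under curve over DIV 5 to 12 recordings; potency for a decrease in mean network spike duration versus DMSO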
Procedure, shortened: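 Primary rat cortical neurons on 16-electrode MEA wells (PEI-coated, laminin in plating drop), exposed from plating through DIV 12 with compound renewed at DIV 5 and 9. Mean network-spike duration recorded DIV 5, 7, 9, 12; trapezoidal AUC across days, DMSO baseline.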

[4] = CCTE_Shafer_MEA_dev_network_spike_duration_std: CCTE's Neural Network Formation Assay for Standard Deviation of Network Spike Duration, Shafer Lab (AID 2284052);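 also: area under curve of spike duration SD across recording days 5 to 12; hits are decreases in network spike duration SD versus DMSO vehicle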
Procedure, shortened: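 Primary rat cortical neurons on PEI-coated 16-electrode MEA wells, exposed from plating day 0 through day 12 with compound renewed at DIV 5 and 9. Network spike duration SD recorded on days 5, 7, 9, 12, collapsed as trapezoidal AUC; loss-of-signal fit versus DMSO.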

[5] = CCTE_Shafer_MEA_dev_per_network_spike_spike_percent: CCTE's Neural Network Formation Assay for Percent of Spikes in a Network Spike, Shafer Lab (AID 2284054)
Procedure, shortened: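 Primary rat cortical neurons on 16-electrode MEA wells (PEI-coated, laminin at plating), exposed from day 0 with renewal at DIV 5 and 9; spikes within 0.05 s of network-spike peaks over total spikes, AUC across days 5, 7, 9, 12.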

[6] = CCTE_Shafer_MEA_dev_LDH: CCTE's Lactate Dehydrogenase Assay for Cytotoxicity in the Neural Network Formation Assay, Shafer Lab (AID 2284068; active = hit-call score of the fitted dose curve at least 0.9, where 1 is the maximum;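 also: exposure for twelve days from plating with re-dosing on DIV 5 and 9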)
Procedure, shortened: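 Primary rat cortical neurons were plated on PEI/laminin MEA plates and exposed from day 0 for twelve days, with compound renewed at DIV 5 and 9. Cytotoxicity was determined by spectrophotometric LDH assay relative to DMSO.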

[7] = CCTE_Shafer_MEA_dev_AB: CCTE's Alamar Blue Assay for Cytotoxicity in the Neural Network Formation Assay, Shafer Lab (AID 2284083; active = hit-call score of the fitted dose curve at least 0.9, where 1 is the maximum;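 also: twelve days of exposure from plating with re-dosing on DIV 5 and 9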)
Procedure, shortened: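 Primary rat cortical neurons on PEI-coated 48-well MEA plates, 1.5 x 10^5 cells/well in laminin drop; compound exposure from day 0 of plating for twelve days, renewed at medium changes on DIV 5 and 9. Viability read as resazurin reduction by fluorescence, relative to DMSO.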

[8] = CCTE_Shafer_MEA_dev_mutual_information_norm: CCTE's Neural Network Formation Assay for Mutual Information Normalization, Shafer Lab (AID 2284091);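 as to AC50: mutual information between electrodes summarised as area under curve across four recording days; potency is for a decrease in mutual information relative to DMSO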
Procedure, shortened: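 Rat cortical cultures, 48-well MEA, continuous exposure DIV 0–12 with full media/compound change DIV 5 and 9. Readout: inter-electrode mutual information, AxIS adaptive spike detection; AUC across DIV 5/7/9/12 recordings; DMSO baseline, negative fitting direction.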

[9] = CCTE_Shafer_MEA_dev_correlation_coefficient_mean: CCTE's Neural Network Formation Assay for Mean Correlation Coefficient, Shafer Lab (AID 2284093);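 also: well mean pairwise spike train correlation integrated as AUC over recording days 5 to 12; potency fitted for loss of correlation relative to DMSO vehicle wells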
Procedure, shortened: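 Spontaneous activity recorded on days 5, 7, 9 and 12 post-plating; pairwise spike correlations are averaged across active electrodes and collapsed to an area-under-curve. Rat cortical cultures are dosed from plating through 12 days, with compound renewed at media changes.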

[10] = IUF_NPC1b_proliferation_BrdU_72hr: Leibniz Research Institute for Environmental Medicine (IUF) 72-hour Neural Progenitor Cell Bromodeoxyuridine (BrdU) Proliferation Assay (NPC1b) (AID 2284207)
Procedure, shortened: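 hNPC spheres (primary, GW 16-19 fetal cortex), single sphere/well, EGF+FGF medium; 72 h compound, no renewal; BrdU pulse last 16 h; luminescent ELISA; activity vs DMSO baseline; growth-factor withdrawal as positive control.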

[11] = IUF_NPC1a_proliferation_area_72hr: Leibniz Research Institute for Environmental Medicine (IUF) 72-hour Neural Progenitor Cell Proliferation Area Assay (NPC1a) (AID 2284208)
Procedure, shortened: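 Proliferation is scored as sphere area gain in primary human fetal neural progenitors treated for 72 h in EGF/FGF-containing medium. Viability, LDH and BrdU readouts come from the same wells.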

[12] = IUF_NPC1_viability_72hr: Viability Assessment at 72 hours in the Leibniz Research Institute for Environmental Medicine (IUF) Neural Progenitor Cell Proliferation Assay (NPC1) (AID 2284209)
Procedure, shortened: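 Each well receives one 0.3 mm progenitor sphere from fetal brain cortex; test chemical is added at plating and left three days. Viability comes from alamar blue fluorescence, multiplexed with LDH and BrdU readouts in the same well.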

[13] = CCTE_Mundy_HCI_Cortical_Synap_Neur_Matur_NeuriteSpotCountPerNeuriteLength: CCTE's Synaptogenesis and Neurite Maturation Assay in rat cortical cells for Neurite Spot Count per Neurite Length, Mundy Lab (AID 2284210)
Procedure, shortened: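 Rat primary cortical cultures, glia arrested with AraC at DIV 5, were dosed with media change at DIV 7 and fixed at DIV 12. Synaptophysin puncta per MAP2-labelled neurite length were quantified by high-content imaging versus DMSO.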

[14] = CCTE_Mundy_HCI_Cortical_Synap_Neur_Matur_BPCount: CCTE's Synaptogenesis and Neurite Maturation Assay in rat cortical cells for Branch Point Count, Mundy Lab (AID 2284211)
Procedure, shortened: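 Branch point number is quantified by automated imaging of fluorescently labelled neurites and synapses in rat primary cortical neurons exposed from DIV 7 to DIV 12. Activity is analysed relative to DMSO negative control.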

[15] = UKN4_HCS_LUHMES_neurite_outgrowth: University of Konstanz (UKN) Leist Lab Neurite Outgrowth Assay in human LUHMES cells (UKN4) (AID 2284206); conditions: actives raise or lower the signal
Procedure, shortened: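 2-day-differentiated LUHMES, 24 h cpd exposure, live calcein-AM + H-33342 stain, HCS fluorescence imaging of neurite area; DMSO = baseline, bidirectional fit.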

[16] = UKN2_HCS_IMR90_neural_migration: University of Konstanz (UKN) Leist Lab Neural Crest Cell Migration Assay in human induced IMR90 Pluripotent Stem Cells (UKN2) (AID 2284204); conditions: actives raise or lower the signal
Procedure, shortened: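 iPSC-derived IMR90 neural crest cells on PLO/laminin/fibronectin were seeded around silicone stoppers; after stopper removal, migration in N2-S medium with EGF and FGF ran 24 h before 24 h chemical exposure. Calcein-AM/Hoechst high-content imaging; bidirectional fit versus DMSO.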

Structure (SMILES): CCCCCCCCCCCCc1cccc(S(=O)(=O)O)c1
- AC50 (DIO2 (gene 1734)): 90.4 µM (active)
- AC50 (DIO3 (gene 1735)): 38.1 µM (active)
- outcome [1]: inactive
- outcome [2]: inactive

Structure (SMILES): CC1(C)[C@H](C(=O)O[C@H](C#N)c2cccc(Oc3ccccc3)c2)[C@@H]1/C=C(\Cl)C(F)(F)F
- AC50 [3]: 12.9 µM (active)
- outcome [4]: inactive
- AC50 [5]: 3.67 µM (active)
- AC50 [6]: 22.7 µM (active)
- AC50 [7]: 12.9 µM (active)
- AC50 [8]: 1.4 µM (active)
- AC50 [9]: 5.11 µM (active)
- AC50 [10]: 3.63 µM (active)
- outcome [11]: inactive
- outcome [12]: inactive
- AC50 [13]: 4.59 µM (active)
- AC50 [14]: 2.28 µM (active)

Structure (SMILES): Cc1cc(C(F)(C(F)(F)F)C(F)(F)F)ccc1NC(=O)c1cccc(I)c1C(=O)NC(C)(C)CS(C)(=O)=O
- AC50 [3]: 11.3 µM (active)
- outcome [4]: inactive
- AC50 [5]: 20.9 µM (active)
- AC50 [6]: 11.3 µM (active)
- AC50 [7]: 4.32 µM (active)
- outcome [2]: inactive
- outcome [8]: inactive
- AC50 [9]: 19.2 µM (active)
- AC50 [15]: 264 nM (active)
- outcome [10]: inactive
- outcome [11]: inactive
- outcome [12]: inactive
- outcome [13]: inactive
- outcome [14]: inactive

Structure (SMILES): N#Cc1cccnc1
- outcome [2]: inactive

Structure (SMILES): OC(Cc1ccccc1Cl)(Cn1[nH]cnc1=S)C1(Cl)CC1 (centres undefined)
- AC50 [3]: 33.6 µM (active)
- outcome [4]: inactive
- AC50 [5]: 82.3 µM (active)
- AC50 [6]: 73.5 µM (active)
- AC50 [7]: 71.3 µM (active)
- AC50 [8]: 6.39 µM (active)
- AC50 [9]: 21.5 µM (active)
- AC50 [16]: 35.4 µM (active)
- AC50 [10]: 0.0417 µM (active)
- outcome [11]: inactive
- outcome [12]: inactive
- AC50 [13]: 80.4 µM (active)
- AC50 [14]: 50 µM (active)
